Test results published in PubChem BioAssay (Tox21).
Unmarked numbers belong to inactive results. Inconclusive results are not listed. Entries that show only a call come without a potency. Activity calls are given as the source filed them. Unless noted, calls follow the shape of the full dose curve.

What was measured:
[1] = Nuclear factor erythroid 2-related factor 2/antioxidant responsive element (Nrf2/ARE) small molecule agonists: qHTS cell viability counter screen in human keratinocytes (AID 1919968; active = well fitted curve in the direction sought with a large enough effect in the repeat runs; an effect the other way counts as inactive or inconclusive; also: nearly all actives have a fitted effect of over 55% in size)
Summary of the method: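 Cells of the KeratinoSens line were plated at 1,500 per well and left for 5 h before compound transfer from DMSO stocks. After a 23 h incubation (37 C, 5% CO2), CellTiter-Fluor was added. Signal was taken as fluorescence intensity 1 h later.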

[2] = Nuclear factor erythroid 2-related factor 2/antioxidant responsive element (Nrf2/ARE) small molecule agonists: luciferase reporter gene qHTS assay in human keratinocytes (AID 1919969); also: nearly all actives have a fitted effect of over 35% in size; also: potency is read from the fitted curve at half-maximal effect
[3] = molecular target: Gonadotropin-releasing hormone receptor (Homo sapiens) (UniProt P30968); experiment: Human gonadotropin-releasing hormone receptor (GnRHR) small molecule agonists, calcium flux assay in GnRHR-HEK293 cells (AID 1920063); also: nearly all actives have a fitted effect of over 35% in size
Summary of the method: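 Compounds dissolved in DMSO are pin-transferred onto dye-loaded GnRHR-HEK293 cells, which were seeded 18 h before at 37 C/5% CO2. Calcium signal is read as fluorescence intensity at 1 s intervals for 3 min.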

[4] = molecular target: KiSS-1 receptor (Homo sapiens) (UniProt Q969F8); experiment: Human kisspeptin (KISS1R) small molecule agonists, calcium flux assay in KISS1R-HEK293 cells (AID 1920064; active = well fitted curve in the direction sought with a large enough effect in the repeat runs; an effect the other way counts as inactive or inconclusive)
Summary of the method: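 Cell line: HEK293, stable human KISS1R. Dye loading 1 h at 37 C after 18 h culture. Read: kinetic fluorescence, 480/540 nm, 3 min at 1 s intervals.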

[5] = G protein-coupled receptor (GPCR) small molecule agonists, calcium flux assay: HEK293 wild type cell line counter screen (AID 1920065)
Summary of the method: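 Tox21 10K compounds, 15 concentrations each in triplicate, pin-transferred in DMSO onto dye-loaded cells; kinetic read at 480/540 nm for 3 min, 1 s intervals.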

[6] = p53 small molecule agonists, cell-based qHTS assay with human liver microsomes (AID 1963577)
Summary of the method: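 p53RE-bla cells, 4,000/well, compound added after 5 h, with human liver microsomes 0.5 mg/mL and NADPH 0.5 mg/mL final; 16 h at 37 C, then LiveBLAzer 2 h RT, fluorescence.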

[7] = p53 small molecule agonists, cell-based qHTS assay with rat liver microsomes (AID 1963578)
Summary of the method: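 p53RE-bla cells, 4,000/well, pre-incubated 5 h, then given compounds plus rat liver microsomes (0.5 mg/mL final) and NADPH (0.5 mg/mL final). Incubation 16 h at 37 C; beta-lactamase reporter read by LiveBLAzer fluorescence after 2 h at room temperature.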

[8] = p53 small molecule agonists, cell-based qHTS assay with human liver microsomes: qHTS cell viability counter screen (AID 1963579); also: nearly all actives have a fitted effect of over 45% in size
Summary of the method: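 p53RE-bla cells, 4,000/well, dosed 5 hours after plating, with human liver microsomes (0.5 mg/mL final) plus NADPH (0.5 mg/mL final), 16 hours at 37 C. Viability read as CellTiter-Glo luminescence after 30 min at room temperature.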

[9] = p53 small molecule agonists, cell-based qHTS assay with rat liver microsomes: qHTS cell viability counter screen (AID 1963580); also: nearly all actives have a fitted effect of over 45% in size
Summary of the method: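 Rat liver microsome (0.5 mg/mL final) and NADPH (0.5 mg/mL final) co-incubation with compounds for 16 h at 37 C on HCT-116 p53RE-bla cells; cytotoxicity taken from intracellular ATP luminescence.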

[10] = p53 small molecule agonists, cell-based qHTS assay: qHTS cell viability counter screen (AID 1963581); also: nearly all actives have a fitted effect of over 45% in size
Summary of the method: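 ATP content measured by luminescence in HCT-116 p53RE-bla cells treated 16 h at 37 C, same wells as the reporter screen.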

[11] = p53 small molecule agonists, cell-based qHTS assay (AID 1963582; active = well fitted activation curve with a large enough effect in the signal ratio in the repeat runs, not every such curve was filed as active; the % refers to the signal ratio)
Summary of the method: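 16 h compound exposure (37 C) of p53 response element–bla cells, preceded by 5 h recovery at 37 C/5% CO2; read-out via LiveBLAzer B/G FRET substrate, 2 h RT, fluorescence intensity.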

[12] = molecular target: 5-hydroxytryptamine receptor 2A (Homo sapiens) (UniProt P28223); experiment: 5-hydroxytryptamine receptor 2A (HTR2A) small molecule antagonists, cell-based qHTS assay (AID 1963586); also: nearly all actives have a fitted effect of over 45% in size
Summary of the method: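 CHO cells stably expressing human HTR2A were plated for 18 h at 37 C, then loaded with calcium dye for 1 h. Compounds were preincubated 5 min at room temperature before DOI (4 nM solution) was added. Kinetic fluorescence was read for 3 min.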

[13] = molecular target: 5-hydroxytryptamine receptor 2A (Homo sapiens) (UniProt P28223); experiment: 5-hydroxytryptamine receptor 2A (HTR2A) small molecule agonists, cell-based qHTS assay (AID 1963587); also: nearly all actives have a fitted effect of over 30% in size
Summary of the method: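 Kinetic calcium-flux fluorescence (2 min, 1 sec intervals) after compound addition in agonist mode. HTR2A-CHO cells were cultured 18 h, then dye-loaded 1 h at 37 C.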

[14] = molecular target: Muscarinic acetylcholine receptor M1 (Homo sapiens) (UniProt P11229); experiment: Cholinergic receptor muscarinic 1 (CHRM1) small molecule antagonists, cell-based qHTS assay (AID 1963588); also: nearly all actives have a fitted effect of over 40% in size
Summary of the method: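 Compounds were tested at 15 concentrations in three independent runs. Dye-loaded CHRM1-CHO cells were exposed 5 min at room temperature before stimulation by acetylcholine added at 50nM. Intracellular calcium was read kinetically on FDSS for 3 min.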

[15] = molecular target: Muscarinic acetylcholine receptor M1 (Homo sapiens) (UniProt P11229); experiment: Cholinergic receptor muscarinic 1 (CHRM1) small molecule agonists, cell-based qHTS assay (AID 1963589); also: nearly all actives have a fitted effect of over 35% in size
Summary of the method: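 Homogeneous fluorescence calcium flux, agonist mode. Human M1-expressing CHO cells; compound dosed at 15 concentrations, three independent runs; signal sampled every 1 sec.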

[16] = cAMP Responsive Elements (CRE) small molecule agonists, cell-based qHTS assay (AID 1963590)
Summary of the method: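 HEK 293T cells stably bearing CRE-bla were plated at 2,000 cells per well and rested 18 h. Compounds, positive controls or DMSO were added for 3 h at 37 C. LiveBLAzer B/G substrate was then loaded for 2 h at room temperature.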

[17] = cAMP Responsive Elements (CRE) small molecule antagonists, cell-based qHTS assay (AID 1963591; active = well fitted inhibition curve with a large enough effect in the signal ratio in the repeat runs, not every such curve was filed as active; the % refers to the signal ratio)
Summary of the method: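 First, CRE-bla HEK293T cells settled 18 h at 37 C. Next, compound and 0.25 uM final NKH477 were applied for 3 h. Last, LiveBLAzer B/G substrate was loaded for 2 h at room temperature.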

[18] = molecular target: Beta-2 adrenergic receptor (Homo sapiens) (UniProt P07550); experiment: Adrenergic beta2 receptor (ADRB2) small molecule antagonists, cell-based qHTS assay (AID 1963592); also: series mostly up to about 92 µM; nearly all actives have a fitted effect of over 50% in size
Summary of the method: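 Assay format: CHO-ADRB2 cells, 18-20hr seeding at 37C/5% CO2, then compound plus 1nM isoproterenol agonist mix for 0.5hr RT. Homogeneous time-resolved fluorescence cAMP detection after 1hr, expressed as 665/615 nm ratio.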

[19] = molecular target: D(2) dopamine receptor (Homo sapiens) (UniProt P14416); experiment: Dopamine D2 receptor (DRD2) small molecule agonists, cell-based qHTS assay (AID 1963594); also: nearly all actives have a fitted effect of over 35% in size
Summary of the method: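 cAMP accumulation in DRD2-HEK293 cells measured by HTRF after 1 h detection; compounds added 10 min before NKH477 (200nM […]) forskolin-analogue stimulation, 30 min at room temperature, with Ro20-1724 present at 0.1 mM final.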

[20] = molecular target: D(2) dopamine receptor (Homo sapiens) (UniProt P14416); experiment: Dopamine D2 receptor (DRD2) small molecule antagonists, cell-based qHTS assay (AID 1963595; active = well fitted inhibition curve with a large enough effect in the signal ratio in the repeat runs, with a control signal flat; the % refers to the signal ratio)
Summary of the method: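 Stable D2 receptor HEK293 line, 24 h after seeding. Compound preincubated 10 min, then quinpirole (12 nM) with forskolin analogue NKH477 (200 nM), 30 min, room temperature. Detection by time-resolved FRET of cAMP.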

Sequence of D(2) dopamine receptor (Homo sapiens) (P14416 whole entry, looked up): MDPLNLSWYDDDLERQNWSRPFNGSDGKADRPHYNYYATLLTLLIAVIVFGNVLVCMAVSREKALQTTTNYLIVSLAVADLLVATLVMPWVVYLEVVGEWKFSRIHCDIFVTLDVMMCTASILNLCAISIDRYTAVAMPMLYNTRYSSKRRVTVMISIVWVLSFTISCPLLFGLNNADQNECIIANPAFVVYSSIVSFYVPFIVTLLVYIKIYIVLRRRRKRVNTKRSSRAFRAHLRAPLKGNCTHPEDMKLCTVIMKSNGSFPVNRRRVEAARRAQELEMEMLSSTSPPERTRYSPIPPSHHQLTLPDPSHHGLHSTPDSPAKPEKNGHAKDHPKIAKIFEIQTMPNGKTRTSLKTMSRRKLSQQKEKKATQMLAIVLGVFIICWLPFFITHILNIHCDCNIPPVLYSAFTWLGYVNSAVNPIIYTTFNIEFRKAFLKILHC
Sequence of 5-hydroxytryptamine receptor 2A (Homo sapiens) (P28223 whole entry, looked up): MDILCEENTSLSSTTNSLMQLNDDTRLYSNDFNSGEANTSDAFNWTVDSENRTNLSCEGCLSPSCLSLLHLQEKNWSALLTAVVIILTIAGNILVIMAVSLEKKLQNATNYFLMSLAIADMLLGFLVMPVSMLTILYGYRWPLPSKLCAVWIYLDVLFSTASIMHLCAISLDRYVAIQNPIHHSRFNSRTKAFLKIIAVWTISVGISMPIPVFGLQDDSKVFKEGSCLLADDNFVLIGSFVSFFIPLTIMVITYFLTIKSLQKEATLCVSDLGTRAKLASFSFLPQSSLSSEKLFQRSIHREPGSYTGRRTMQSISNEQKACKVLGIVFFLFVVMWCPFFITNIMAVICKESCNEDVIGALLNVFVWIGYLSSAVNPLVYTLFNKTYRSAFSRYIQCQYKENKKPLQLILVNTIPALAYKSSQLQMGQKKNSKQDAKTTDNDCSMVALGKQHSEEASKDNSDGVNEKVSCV
Sequence of Muscarinic acetylcholine receptor M1 (Homo sapiens) (P11229 whole entry, looked up): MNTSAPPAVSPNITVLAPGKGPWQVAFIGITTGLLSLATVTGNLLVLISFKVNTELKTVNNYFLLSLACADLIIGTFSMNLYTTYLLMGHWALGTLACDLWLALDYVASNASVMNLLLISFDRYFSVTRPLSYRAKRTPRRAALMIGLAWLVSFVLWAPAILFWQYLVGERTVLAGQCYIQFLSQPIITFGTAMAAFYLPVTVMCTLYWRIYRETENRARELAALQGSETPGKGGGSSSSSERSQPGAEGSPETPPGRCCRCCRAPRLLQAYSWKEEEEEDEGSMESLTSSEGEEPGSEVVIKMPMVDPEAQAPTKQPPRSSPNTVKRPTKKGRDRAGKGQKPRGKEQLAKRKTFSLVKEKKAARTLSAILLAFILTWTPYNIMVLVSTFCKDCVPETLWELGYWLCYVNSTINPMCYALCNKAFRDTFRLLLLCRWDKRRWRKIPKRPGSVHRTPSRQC
Sequence of Beta-2 adrenergic receptor (Homo sapiens) (P07550 whole entry, looked up): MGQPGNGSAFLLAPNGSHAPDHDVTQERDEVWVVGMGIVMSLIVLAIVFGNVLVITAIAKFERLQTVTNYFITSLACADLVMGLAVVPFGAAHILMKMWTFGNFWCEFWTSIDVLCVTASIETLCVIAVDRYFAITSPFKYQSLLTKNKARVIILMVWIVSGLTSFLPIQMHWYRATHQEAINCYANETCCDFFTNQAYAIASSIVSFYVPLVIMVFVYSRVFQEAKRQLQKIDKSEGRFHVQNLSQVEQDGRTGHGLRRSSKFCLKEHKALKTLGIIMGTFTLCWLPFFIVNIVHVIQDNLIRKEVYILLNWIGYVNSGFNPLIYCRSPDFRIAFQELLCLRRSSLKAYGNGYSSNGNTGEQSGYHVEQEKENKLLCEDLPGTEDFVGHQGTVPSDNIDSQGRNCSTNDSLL
Sequence of KiSS-1 receptor (Homo sapiens) (Q969F8 whole entry, looked up): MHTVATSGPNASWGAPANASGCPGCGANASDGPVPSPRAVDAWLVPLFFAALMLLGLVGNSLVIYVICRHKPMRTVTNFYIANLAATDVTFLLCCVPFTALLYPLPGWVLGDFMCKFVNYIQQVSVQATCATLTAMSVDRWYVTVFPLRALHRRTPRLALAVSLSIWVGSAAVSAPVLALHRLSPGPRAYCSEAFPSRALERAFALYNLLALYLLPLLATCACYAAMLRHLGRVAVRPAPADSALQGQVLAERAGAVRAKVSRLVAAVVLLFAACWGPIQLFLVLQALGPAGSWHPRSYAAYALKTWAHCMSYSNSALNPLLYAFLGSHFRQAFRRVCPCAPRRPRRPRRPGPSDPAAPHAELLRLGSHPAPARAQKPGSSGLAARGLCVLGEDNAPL
Sequence of Gonadotropin-releasing hormone receptor (Homo sapiens) (P30968 whole entry, looked up): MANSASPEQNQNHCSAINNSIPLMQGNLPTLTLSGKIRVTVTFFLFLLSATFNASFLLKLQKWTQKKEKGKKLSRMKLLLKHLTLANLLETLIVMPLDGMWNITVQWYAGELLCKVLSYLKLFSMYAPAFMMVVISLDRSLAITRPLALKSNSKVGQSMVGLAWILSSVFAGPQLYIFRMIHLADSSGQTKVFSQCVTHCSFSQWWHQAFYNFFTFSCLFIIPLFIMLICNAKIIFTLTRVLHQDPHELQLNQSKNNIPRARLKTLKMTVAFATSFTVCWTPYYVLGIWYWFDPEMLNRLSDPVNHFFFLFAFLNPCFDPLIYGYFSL

With `CC(C)OS(C)(=O)=O` the Potency [1] was “inactive”, the Potency [2] was “inactive” and the Potency [3] was “inactive”. For the same molecule, the Potency [4] was “inactive”, the Potency [5] was “inactive” and the Potency [6] was “inactive”. For the same molecule, the Potency [7] was “inactive”, the Potency [8] was “inactive” and the Potency [9] was “inactive”. For the same molecule, the Potency [10] was “inactive”, the Potency [11] was “inactive” and the Potency [12] was “inactive”. The Potency [13] was “inactive”, the Potency [14] was “inactive” and the Potency [15] was “inactive”. For the same molecule, the Potency [16] was “inactive”, the Potency [17] was “inactive” and the Potency [18] was “inactive”. For the same molecule, the Potency [19] was “inactive” and the Potency [20] was “inactive”.

With `CO[C@@H]1[C@H](OC(=O)NC(=O)CCl)CC[C@]2(CO2)[C@H]1[C@@]1(C)O[C@@H]1CC=C(C)C` the activity change, negative = cytotoxicity [1] was -2.18% [at 19 µM], the Potency [2] was 16.7 µM (active) and the activity change [3] was 0.0131% [at 11.8 µM, active compounds read high]. It also gave an activation [4] of 0.453% [at 15.8 µM], an activation [5] of 2.6% [at 11.8 µM] and an activation [6] of -1.53% [at 13.5 µM]. It also gave an activation [7] of 1.99% [at 13.6 µM], an activity change, negative = cytotoxicity [8] of 1.12% [at 13.5 µM] and an activity change, negative = cytotoxicity [9] of -0.0178% [at 13.5 µM]. For the same molecule, the activity change, negative = cytotoxicity [10] was 4.01% [at 13.5 µM], the activation [11] was -1.88% [at 13.5 µM] and the activity, negative = inhibition [12] was -0.303% [at 12.7 µM]. For the same molecule, the activation [13] was -4.56% [at 15.9 µM], the activity, negative = inhibition [14] was 56% [at 12.6 µM] and the activation [15] was -0.344% [at 15.8 µM]. For the same molecule, the activation [16] was -1.17% [at 19 µM], the activity change, negative = inhibition [17] was -7.46% [at 18.9 µM] and the activity change, negative = inhibition [18] was -3.1% [at 19 µM]. The activation [19] was 1.8% [at 19 µM] and the activity change, negative = inhibition [20] was -0.406% [at 18.9 µM].

With `O=[N+]([O-])c1ccccc1O` the Potency [1] was “inactive”, the Potency [2] was “inactive” and the Potency [3] was “inactive”. The Potency [4] was “inactive”, the Potency [5] was “inactive” and the Potency [6] was “inactive”. For the same molecule, the Potency [7] was “inactive”, the Potency [8] was “inactive” and the Potency [9] was “inactive”. For the same molecule, the Potency [10] was “inactive”, the Potency [11] was “inactive” and the Potency [12] was “inactive”. For the same molecule, the Potency [13] was “inactive”, the Potency [14] was “inactive” and the Potency [15] was “inactive”. The Potency [16] was “inactive”, the Potency [17] was “inactive” and the Potency [18] was “inactive”. For the same molecule, the Potency [19] was “inactive” and the Potency [20] was “inactive”.

For `CNC(=S)S`, the Potency [1] was “inactive”, the Potency [2] was “inactive” and the Potency [3] was “inactive”. For the same molecule, the Potency [4] was “inactive”, the Potency [5] was “inactive” and the Potency [6] was “inactive”. For the same molecule, the Potency [7] was “inactive”, the Potency [8] was “inactive” and the Potency [9] was “inactive”. The Potency [10] was “inactive”, the Potency [11] was “inactive” and the Potency [12] was “inactive”. The Potency [13] was “inactive”, the Potency [14] was “inactive” and the Potency [15] was “inactive”. The Potency [16] was “inactive”, the Potency [17] was “inactive” and the Potency [18] was “inactive”. For the same molecule, the Potency [19] was “inactive” and the Potency [20] was “inactive”.

With `CCCCCCCCOC(=O)c1ccccc1C(=O)OCCCCCCCC` the Potency [1] was “inactive”, the Potency [2] was “inactive” and the Potency [3] was “inactive”. The Potency [4] was “inactive”, the Potency [5] was “inactive” and the Potency [6] was “inactive”. For the same molecule, the Potency [7] was “inactive”, the Potency [8] was “inactive” and the Potency [9] was “inactive”. The Potency [10] was “inactive”, the Potency [11] was “inactive” and the Potency [12] was “inactive”. For the same molecule, the Potency [13] was “inactive”, the Potency [14] was “inactive” and the Potency [15] was “inactive”. For the same molecule, the Potency [16] was “inactive”, the Potency [17] was “inactive” and the Potency [18] was “inactive”. The Potency [19] was “inactive” and the Potency [20] was “inactive”.

In the case of `C=C(C)C#N`, the Potency [1] is reported as “inactive”, the Potency [2] is reported as “inactive” and the Potency [3] is reported as “inactive”. For the same molecule, the Potency [4] was “inactive”, the Potency [5] was “inactive” and the Potency [6] was “inactive”. The Potency [7] was “inactive”, the Potency [8] was “inactive” and the Potency [9] was “inactive”. The Potency [10] was “inactive”, the Potency [11] was “inactive” and the Potency [12] was “inactive”. For the same molecule, the Potency [13] was “inactive”, the Potency [14] was “inactive” and the Potency [15] was “inactive”. For the same molecule, the Potency [16] was “inactive”, the Potency [17] was “inactive” and the Potency [18] was “inactive”. For the same molecule, the Potency [19] was “inactive” and the Potency [20] was “inactive”.

With `CCCCN=C=O` the Potency [1] was “inactive”, the Potency [2] was “inactive” and the Potency [3] was “inactive”. For the same molecule, the Potency [4] was “inactive”, the Potency [5] was “inactive” and the Potency [6] was “inactive”. The Potency [7] was “inactive”, the Potency [8] was “inactive” and the Potency [9] was “inactive”. The Potency [10] was “inactive”, the Potency [11] was “inactive” and the Potency [12] was “inactive”. The Potency [13] was “inactive”, the Potency [14] was “inactive” and the Potency [15] was “inactive”. For the same molecule, the Potency [16] was “inactive”, the Potency [17] was “inactive” and the Potency [18] was “inactive”. The Potency [19] was “inactive” and the Potency [20] was “inactive”.
